Results published in PubChem BioAssay (EPA / NIEHS).
Records with an inconclusive call do not appear. Where a structure was tested more than once in an assay, its records may differ in their call. Active and inactive are the calls of the source. How the source made its calls, unless noted: active means hit-call score of the fitted dose curve at least 0.9, where 1 is the maximum; inactive means score below 0.9.

Key:
[1] = target: Oxysterols receptor LXR-alpha (Homo sapiens) (UniProt Q13133); test: ATG_LXRa_TRANS: Attagene TRANS-FACTORIAL HepG2 Assay for human Liver X Receptor alpha (LXRa) (AID 2282980; active means hit-call score of the fitted dose curve at least 0.9, where 1 is the maximum); conditions: HepG2 Attagene TRANS reporter, LXRa transactivation
In short: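 Transfect HepG2 with GAL4-UAS multiplex reporter constructs (TRANS format, chimeric receptor-GAL4); treat 24 h; extract RNA, reverse-transcribe, PCR-amplify, FAM-label, HpaI-digest; resolve fragments by capillary electrophoresis. Upward response vs DMSO.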

[2] = target: Hepatocyte nuclear factor 4-alpha (Homo sapiens) (UniProt P41235); test: ATG_HNF4a_TRANS: Attagene TRANS-FACTORIAL HepG2 Assay for human Hepatocyte Nuclear Factor 4 alpha (HNF4a) (AID 2282982; active means hit-call score of the fitted dose curve at least 0.9, where 1 is the maximum); conditions: HepG2 HNF4a transactivation reporter, mRNA readout
In short: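 Multiplexed reporter assay: transfected HepG2, 24 h exposure, total RNA → oligo(dT) RT → PCR → 6-FAM extension → HpaI digest → CE fluorescence. DMSO = negative control.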

[3] = ATG_M_06_TRANS: Attagene TRANS-FACTORIAL HepG2 Assay for M06 Transcription Factor (Internal Marker) (AID 2282983; active means hit-call score of the fitted dose curve at least 0.9, where 1 is the maximum;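 on AC50: potency for rise in reporter mRNA above DMSO baseline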); conditions: HepG2 Attagene TRANS M06 internal marker reporter
In short: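 Background control endpoint: reporter mRNA from transiently transfected HepG2 after 24 h dosing, detected by RT-PCR with capillary electrophoresis fluorescence. Analysed for gain versus DMSO.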

[4] = ATG_M_32_TRANS: Attagene TRANS-FACTORIAL HepG2 Assay for M32 Transcription Factor (Internal Marker) (AID 2282984; active means hit-call score of the fitted dose curve at least 0.9, where 1 is the maximum); conditions: HepG2 Attagene TRANS M32 internal marker reporter
In short: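 Cell-based TRANS-format assay in HepG2: exogenous chimeric GAL4 reporter units transiently expressed, compounds applied 24 h. Reporter mRNA detected by RT-PCR plus capillary electrophoresis; this readout is an internal background marker.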

[5] = target: Transcriptional activator Myb (Homo sapiens) (UniProt P10242); test: ATG_Myb_CIS: Attagene CIS-FACTORIAL HepG2 Assay for human Myeloblastosis (Myb) Proto-Oncogene Transcription Factor (AID 2282986); conditions: HepG2 Attagene CIS-FACTORIAL Myb reporter transcription; actives raise or lower the signal
In short: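 Reporter transcript levels, quantified by fluorescent RT-PCR and capillary electrophoresis, serve as the read-out. Transfected HepG2 cells carrying cis-promoter reporter units are dosed for 24 hours, and curves are fitted bidirectionally against DMSO controls.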

[6] = target: Myc proto-oncogene protein (Homo sapiens) (UniProt P01106); test: ATG_Myc_CIS: Attagene CIS-FACTORIAL HepG2 Assay for human Myelocytomatosis (Myc) Proto-Oncogene Transcription Factor (AID 2282990); conditions: HepG2, Attagene cis-reporter transcription factor activity; actives raise or lower the signal
In short: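 HepG2, transient MRTU transfection (cis promoters, endogenous TFs); 24 h dosing; TriZol RNA → oligo(dT) RT → PCR → 6-FAM primer extension → HpaI cut → CE. Bidirectional fit vs DMSO.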

[7] = ATG_NRF2_ARE_CIS: Attagene CIS-FACTORIAL HepG2 Assay for human Nuclear Factor Erythroid 2 Related Factor 2 (NFR2) response to Antioxidant Response Elements (ARE) (AID 2282992); conditions: HepG2 Attagene ARE/NRF2 reporter, transcription factor activity; actives raise or lower the signal;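 on AC50: reporter mRNA level measured by RT-PCR and capillary electrophoresis fluorescence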
In short: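 Fluorescence intensity of reporter-specific cDNA fragments, separated by capillary electrophoresis, reflects mRNA induction in transfected HepG2 cells at 24 h. Activity is fitted bidirectionally, DMSO serving as baseline.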

[8] = ATG_Oct_MLP_CIS: Attagene CIS-FACTORIAL HepG2 Assay for human Octamer-Binding Transcription Factor (Oct) (AID 2282993); conditions: HepG2 Attagene cis-factorial Oct reporter, mRNA; actives raise or lower the signal
In short: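 HepG2 cells transiently transfected with cis-promoter-driven multiplexed reporter transcription units, dosed for 24 h. Reporter mRNA quantified by RT-PCR, fluorescent labelling, HpaI digestion and capillary electrophoresis; bidirectional fits versus DMSO baseline.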

[9] = target: Cellular tumor antigen p53 (Homo sapiens) (UniProt P04637); test: ATG_p53_CIS: Attagene CIS-FACTORIAL HepG2 Assay for human p53 Transcription Factor (AID 2282994); conditions: HepG2 p53 cis-element reporter, Attagene mRNA; actives raise or lower the signal
In short: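 Transiently transfected HepG2 (multiple cis reporter transcription units); exposure 24 h; reporter RNA via RT-PCR, 6-FAM extension, 2 h HpaI digest at 37 C, CE detection; DMSO baseline.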

[10] = BSK_3C_TissueFactor: BioMAP Diversity Plus: 3C Assay for Tissue Factor Biomarker Activity (AID 2282997); conditions: BioMAP 3C HUVEC, tissue factor biomarker readout; actives raise or lower the signal
In short: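 After a 24 h chemical exposure of primary human umbilical vein endothelial cells, Tissue Factor levels were quantified by ELISA.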

[11] = BSK_3C_uPAR: BioMAP Diversity Plus: 3C Assay for Urokinase-type plasminogen activator receptor (uPAR) Biomarker Activity (AID 2282998); conditions: BioMAP 3C HUVEC, uPAR biomarker ELISA; actives raise or lower the signal
In short: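 Human umbilical vein endothelial primary cells were exposed to test chemical for 24 h. Cell-surface uPAR was then quantified by ELISA, and responses were fitted bidirectionally against DMSO as negative control and baseline.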

[12] = BSK_3C_VCAM1: BioMAP Diversity Plus: 3C Assay for Vascular cell adhesion molecule 1 (VCAM1) Biomarker Activity (AID 2282999); conditions: BioMAP 3C HUVEC, VCAM1 ELISA, cytokine-stimulated; actives raise or lower the signal
In short: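 Activity fitted in both directions relative to DMSO, with ELISA measurement of the surface marker on primary HUVEC (3C) at 24 h post-treatment; parallel SRB staining (0.1% SRB, TCA-fixed, 560 nm) flagged overt cytotoxicity.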

[13] = BSK_4H_Eotaxin3: BioMAP Diversity Plus: 4H Assay for Eotaxin 3 Biomarker Activity (AID 2283000); conditions: primary human endothelial cells (HUVEC); actives raise or lower the signal;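 further: CCL26 protein level quantified by ELISA in parallel with SRB cytotoxicity check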
In short: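 Chemicals were added to human umbilical vein endothelium cultures, and Eotaxin-3 was quantified by ELISA at 24 h. Values were derived by bidirectional fitting with DMSO serving as negative control and activity baseline.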

[14] = target: human Peroxisome Proliferator-activated Receptor alpha (PPARa), PPARA (gene 5465) (UniProt Q07869); test: ATG_PPARa_TRANS: Attagene TRANS-FACTORIAL HepG2 Assay for human Peroxisome Proliferator-activated Receptor alpha (PPARa) (AID 2283001; active means hit-call score of the fitted dose curve at least 0.9, where 1 is the maximum)
In short: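 Transfected HepG2 cells treated with test chemical for 24 h. RNA isolated, reverse-transcribed with oligo(dT), PCR-amplified, FAM-labelled and HpaI-digested. Fragments sized by capillary electrophoresis; gain-of-signal fit relative to DMSO.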

[15] = target: Bile acid receptor (Homo sapiens) (UniProt Q96RI1); test: ATG_FXR_TRANS: Attagene TRANS-FACTORIAL HepG2 Assay for Farnesoid X Receptor (FXR) (AID 2282979; active means hit-call score of the fitted dose curve at least 0.9, where 1 is the maximum;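 further: hits raise reporter mRNA above DMSO so AC50 marks FXR activation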); conditions: HepG2 Attagene TRANS FXR-GAL4 reporter transcription
In short: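 Transient transfection of HepG2 with multiplexed GAL4-UAS reporter units; exogenous FXR-GAL4 chimera. Dose 24 h → TriZol RNA → oligo(dT) RT → PCR, 6-FAM primer extension, HpaI cut → CE. Gain vs DMSO.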

[16] = target: Nuclear receptor subfamily 4 group A member 2 (Homo sapiens) (UniProt P43354); test: ATG_NURR1_TRANS: Attagene TRANS-FACTORIAL HepG2 Assay for human Nuclear Receptor Related Protein 1 (NURR1) (AID 2282985; active means hit-call score of the fitted dose curve at least 0.9, where 1 is the maximum); conditions: HepG2 Attagene TRANS reporter, mRNA readout
In short: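 Measures transcriptional activation by an exogenous NR-Gal4 chimera in transfected HepG2 liver cells. After 24 h, reporter RNA is reverse-transcribed, amplified and resolved by capillary electrophoresis; DMSO defines baseline.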

[17] = target: Nuclear respiratory factor 1 (Homo sapiens) (UniProt Q16656); test: ATG_NRF1_CIS: Attagene CIS-FACTORIAL HepG2 Assay for human Nuclear Respiratory Factor 1 (NRF1) Orphan Gene (AID 2282987); conditions: HepG2 NRF1 cis-element reporter, Attagene multiplex; actives raise or lower the signal
In short: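 Multiplexed cis-reporter assay, HepG2 cells, 24 h treatment. Total RNA → oligo(dT) RT → PCR with reporter-specific primers → 6-FAM primer extension → HpaI cut → CE. Bidirectional fit vs DMSO.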

[18] = ATG_NFI_CIS: Attagene CIS-FACTORIAL HepG2 Assay for human Nuclear Factor I (NFI) (AID 2282989); conditions: HepG2 cis-regulatory reporter, NFI response element transcription; actives raise or lower the signal
In short: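 HepG2 cells transiently transfected with cis-element-driven multiplexed reporter transcription units, dosed for 24 h. Reporter mRNA quantified by RT-PCR, fluorescent labelling, HpaI digestion and capillary electrophoresis; bidirectional fit versus DMSO baseline.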

[19] = ATG_NF_kB_CIS: Attagene CIS-FACTORIAL HepG2 Assay for human Nuclear Factor Kappa B (NF-kB) (AID 2282991); conditions: HepG2 Attagene cis-factorial NF-kB reporter mRNA; actives raise or lower the signal
In short: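 Transient MRTU transfection of human HepG2 liver cells → 24 h chemical exposure → total RNA, oligo(dT) RT → PCR, 6-FAM primer extension, HpaI digest 2 h 37 C → CE fragment analysis. Bidirectional fitting, DMSO negative control.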

[20] = target: Oxysterols receptor LXR-beta (Homo sapiens) (UniProt P55055); test: ATG_LXRb_TRANS: Attagene TRANS-FACTORIAL HepG2 Assay for human Liver X Receptor beta (LXRb) (AID 2282981; active means hit-call score of the fitted dose curve at least 0.9, where 1 is the maximum); conditions: HepG2 Attagene TRANS GAL4-LXRb reporter, mRNA
In short: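 After 24 h of chemical treatment, transfected HepG2 cells yield total RNA; reporter cDNA is PCR-amplified, FAM-labelled, HpaI-cut and run on capillary electrophoresis. Signal reflects chimeric LXRb-Gal4 activity on GAL4-UAS reporters.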

Measured: AC50

Hepatocyte nuclear factor 4-alpha (Homo sapiens), sequence (P41235 whole entry, looked up): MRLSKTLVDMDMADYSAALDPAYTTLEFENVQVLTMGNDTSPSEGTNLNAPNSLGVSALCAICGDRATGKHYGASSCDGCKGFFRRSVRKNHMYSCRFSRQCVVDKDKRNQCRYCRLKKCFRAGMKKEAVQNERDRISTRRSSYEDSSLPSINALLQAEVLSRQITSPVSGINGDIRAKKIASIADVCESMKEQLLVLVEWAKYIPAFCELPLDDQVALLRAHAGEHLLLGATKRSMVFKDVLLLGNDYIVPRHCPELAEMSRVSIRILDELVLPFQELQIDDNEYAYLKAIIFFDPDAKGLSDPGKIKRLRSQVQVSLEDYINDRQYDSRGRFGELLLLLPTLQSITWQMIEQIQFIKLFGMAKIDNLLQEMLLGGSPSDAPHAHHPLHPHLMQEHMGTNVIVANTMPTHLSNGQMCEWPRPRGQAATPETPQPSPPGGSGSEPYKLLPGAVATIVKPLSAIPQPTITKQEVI
human Peroxisome Proliferator-activated Receptor alpha (PPARa), PPARA (gene 5465), sequence (Q07869 whole entry, looked up, the tested form may be a part): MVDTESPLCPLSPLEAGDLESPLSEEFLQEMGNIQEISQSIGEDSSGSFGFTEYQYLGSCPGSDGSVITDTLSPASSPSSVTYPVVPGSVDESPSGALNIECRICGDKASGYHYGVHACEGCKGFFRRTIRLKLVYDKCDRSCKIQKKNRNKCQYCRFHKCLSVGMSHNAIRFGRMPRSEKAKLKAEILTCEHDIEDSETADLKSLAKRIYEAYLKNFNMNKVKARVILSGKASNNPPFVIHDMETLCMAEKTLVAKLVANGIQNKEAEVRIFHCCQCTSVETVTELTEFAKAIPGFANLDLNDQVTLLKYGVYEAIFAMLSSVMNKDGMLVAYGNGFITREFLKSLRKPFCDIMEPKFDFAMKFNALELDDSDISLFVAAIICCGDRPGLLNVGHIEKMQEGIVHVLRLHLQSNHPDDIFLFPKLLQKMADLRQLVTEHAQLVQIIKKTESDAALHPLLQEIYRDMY
Nuclear receptor subfamily 4 group A member 2 (Homo sapiens), sequence (P43354 whole entry, looked up, the tested form may be a part): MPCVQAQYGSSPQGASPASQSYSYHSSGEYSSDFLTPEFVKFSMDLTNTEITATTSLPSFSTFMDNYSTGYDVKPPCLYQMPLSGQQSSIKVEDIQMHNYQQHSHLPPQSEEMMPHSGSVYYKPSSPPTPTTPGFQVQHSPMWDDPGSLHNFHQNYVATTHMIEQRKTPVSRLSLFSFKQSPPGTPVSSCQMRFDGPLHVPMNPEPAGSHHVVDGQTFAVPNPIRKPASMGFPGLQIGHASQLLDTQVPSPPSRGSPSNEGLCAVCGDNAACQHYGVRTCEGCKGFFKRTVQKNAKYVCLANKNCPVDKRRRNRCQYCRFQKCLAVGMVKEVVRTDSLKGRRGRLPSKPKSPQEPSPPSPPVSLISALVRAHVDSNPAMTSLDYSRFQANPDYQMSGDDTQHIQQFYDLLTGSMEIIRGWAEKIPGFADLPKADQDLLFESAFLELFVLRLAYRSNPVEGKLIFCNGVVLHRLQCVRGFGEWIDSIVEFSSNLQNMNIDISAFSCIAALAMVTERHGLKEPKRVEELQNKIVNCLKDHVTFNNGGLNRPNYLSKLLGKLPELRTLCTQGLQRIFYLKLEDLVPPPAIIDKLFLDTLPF
Transcriptional activator Myb (Homo sapiens), sequence (P10242 whole entry, looked up): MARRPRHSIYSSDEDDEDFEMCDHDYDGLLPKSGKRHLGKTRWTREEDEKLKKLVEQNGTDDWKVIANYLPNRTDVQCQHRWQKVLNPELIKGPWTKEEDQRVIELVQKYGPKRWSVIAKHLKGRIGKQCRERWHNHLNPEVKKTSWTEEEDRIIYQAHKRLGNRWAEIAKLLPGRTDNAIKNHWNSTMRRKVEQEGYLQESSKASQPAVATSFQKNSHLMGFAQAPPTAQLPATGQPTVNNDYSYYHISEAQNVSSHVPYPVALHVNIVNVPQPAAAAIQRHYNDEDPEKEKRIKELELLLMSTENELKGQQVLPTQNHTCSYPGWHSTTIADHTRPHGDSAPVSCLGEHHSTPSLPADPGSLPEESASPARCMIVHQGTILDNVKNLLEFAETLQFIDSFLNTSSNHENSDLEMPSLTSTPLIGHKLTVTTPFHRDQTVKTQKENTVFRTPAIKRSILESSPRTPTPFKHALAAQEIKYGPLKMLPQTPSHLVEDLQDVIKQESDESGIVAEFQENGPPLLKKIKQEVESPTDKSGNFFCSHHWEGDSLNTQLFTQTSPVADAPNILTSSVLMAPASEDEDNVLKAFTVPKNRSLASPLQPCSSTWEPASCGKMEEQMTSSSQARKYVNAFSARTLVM
Nuclear respiratory factor 1 (Homo sapiens), sequence (Q16656 whole entry, looked up): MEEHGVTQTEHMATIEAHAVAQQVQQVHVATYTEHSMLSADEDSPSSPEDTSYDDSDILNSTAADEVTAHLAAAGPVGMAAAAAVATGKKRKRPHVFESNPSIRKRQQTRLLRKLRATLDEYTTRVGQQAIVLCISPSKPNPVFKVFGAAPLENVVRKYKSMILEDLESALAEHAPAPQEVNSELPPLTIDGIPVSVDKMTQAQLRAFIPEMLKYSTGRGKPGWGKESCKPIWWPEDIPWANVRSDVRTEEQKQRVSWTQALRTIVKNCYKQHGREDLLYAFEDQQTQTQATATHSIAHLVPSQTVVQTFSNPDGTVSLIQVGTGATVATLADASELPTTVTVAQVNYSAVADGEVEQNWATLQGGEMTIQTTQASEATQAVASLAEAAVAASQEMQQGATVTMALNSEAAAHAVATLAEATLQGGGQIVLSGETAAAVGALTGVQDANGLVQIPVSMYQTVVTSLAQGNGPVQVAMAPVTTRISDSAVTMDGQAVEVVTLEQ
Myc proto-oncogene protein (Homo sapiens), sequence (P01106 whole entry, looked up): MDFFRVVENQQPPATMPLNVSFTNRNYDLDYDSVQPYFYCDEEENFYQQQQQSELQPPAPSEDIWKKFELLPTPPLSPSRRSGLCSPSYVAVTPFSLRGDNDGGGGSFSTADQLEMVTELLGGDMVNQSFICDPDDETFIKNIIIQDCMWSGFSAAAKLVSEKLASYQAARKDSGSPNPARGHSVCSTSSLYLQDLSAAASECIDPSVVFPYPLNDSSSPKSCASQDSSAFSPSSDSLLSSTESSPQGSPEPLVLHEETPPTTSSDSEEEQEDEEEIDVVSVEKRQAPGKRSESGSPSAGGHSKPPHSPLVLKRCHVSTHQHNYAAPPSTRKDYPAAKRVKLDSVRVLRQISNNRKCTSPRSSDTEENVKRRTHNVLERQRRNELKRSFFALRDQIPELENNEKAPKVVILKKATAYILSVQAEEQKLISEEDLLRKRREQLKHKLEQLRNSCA
Cellular tumor antigen p53 (Homo sapiens), sequence (P04637 whole entry, looked up): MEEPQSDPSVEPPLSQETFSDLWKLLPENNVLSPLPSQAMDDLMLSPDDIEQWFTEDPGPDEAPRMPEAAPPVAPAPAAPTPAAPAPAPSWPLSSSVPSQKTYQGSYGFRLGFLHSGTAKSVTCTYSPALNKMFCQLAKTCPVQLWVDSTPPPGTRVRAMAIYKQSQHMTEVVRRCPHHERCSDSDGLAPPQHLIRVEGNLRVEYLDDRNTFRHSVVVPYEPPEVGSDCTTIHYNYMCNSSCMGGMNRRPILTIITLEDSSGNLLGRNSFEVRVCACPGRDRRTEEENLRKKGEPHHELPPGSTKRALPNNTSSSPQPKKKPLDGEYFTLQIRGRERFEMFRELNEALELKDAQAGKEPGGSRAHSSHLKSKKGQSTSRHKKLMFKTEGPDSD
Oxysterols receptor LXR-alpha (Homo sapiens), sequence (Q13133 whole entry, looked up, the tested form may be a part): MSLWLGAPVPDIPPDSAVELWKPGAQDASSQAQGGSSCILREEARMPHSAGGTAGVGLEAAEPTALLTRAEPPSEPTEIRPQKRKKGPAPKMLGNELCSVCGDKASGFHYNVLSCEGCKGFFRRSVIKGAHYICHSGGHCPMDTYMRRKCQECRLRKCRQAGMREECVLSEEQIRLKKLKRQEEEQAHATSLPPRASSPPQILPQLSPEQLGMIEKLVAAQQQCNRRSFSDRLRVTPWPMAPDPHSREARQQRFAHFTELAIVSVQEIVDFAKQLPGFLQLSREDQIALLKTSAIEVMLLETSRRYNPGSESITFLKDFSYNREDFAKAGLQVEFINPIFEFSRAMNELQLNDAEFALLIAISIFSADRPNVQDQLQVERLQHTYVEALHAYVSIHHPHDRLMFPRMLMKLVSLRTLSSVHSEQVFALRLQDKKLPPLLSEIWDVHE
Bile acid receptor (Homo sapiens), sequence (Q96RI1 whole entry, looked up, the tested form may be a part): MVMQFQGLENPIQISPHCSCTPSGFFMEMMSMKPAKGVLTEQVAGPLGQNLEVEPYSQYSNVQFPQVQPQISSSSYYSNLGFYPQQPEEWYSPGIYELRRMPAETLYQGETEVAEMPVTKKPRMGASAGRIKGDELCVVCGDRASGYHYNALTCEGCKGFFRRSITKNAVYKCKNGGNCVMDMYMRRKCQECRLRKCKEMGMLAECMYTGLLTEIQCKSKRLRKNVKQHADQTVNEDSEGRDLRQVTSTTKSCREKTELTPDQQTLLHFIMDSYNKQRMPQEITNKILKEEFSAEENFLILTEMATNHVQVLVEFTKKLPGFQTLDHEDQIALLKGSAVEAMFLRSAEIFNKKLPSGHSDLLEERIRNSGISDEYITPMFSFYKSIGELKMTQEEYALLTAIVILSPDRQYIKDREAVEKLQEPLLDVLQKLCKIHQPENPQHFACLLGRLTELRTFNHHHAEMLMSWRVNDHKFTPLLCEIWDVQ
Oxysterols receptor LXR-beta (Homo sapiens), sequence (P55055 whole entry, looked up, the tested form may be a part): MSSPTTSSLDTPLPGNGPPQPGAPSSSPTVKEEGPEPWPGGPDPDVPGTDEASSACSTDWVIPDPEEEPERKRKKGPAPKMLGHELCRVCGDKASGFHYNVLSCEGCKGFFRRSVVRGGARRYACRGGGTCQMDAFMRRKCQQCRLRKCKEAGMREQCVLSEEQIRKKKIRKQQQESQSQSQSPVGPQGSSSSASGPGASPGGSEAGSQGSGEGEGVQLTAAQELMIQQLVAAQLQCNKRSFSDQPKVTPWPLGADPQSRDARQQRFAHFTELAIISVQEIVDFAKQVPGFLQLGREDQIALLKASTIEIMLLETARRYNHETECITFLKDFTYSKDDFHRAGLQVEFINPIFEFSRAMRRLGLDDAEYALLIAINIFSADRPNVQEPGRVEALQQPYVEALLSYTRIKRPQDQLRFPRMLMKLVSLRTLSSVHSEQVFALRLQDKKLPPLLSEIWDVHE

c1ccc2c(c1)Nc1ccccc1S2
active: [7] 20.6 µM
inactive: [1] | [2] | [3] | [4] | [5] | [6] | [8] | [9] | [10] | [11] | [12] | [13] | [14]

COP(=O)(O)OC
active: [11] 0.062 µM
inactive: [15] | [3] | [16] | [5] | [17] | [18] | [6] | [19] | [7] | [8] | [9] | [10] | [12] | [13]

NNC(N)=S
inactive: [15] | [3] | [5] | [18] | [6] | [19] | [7] | [8] | [9]

Clc1ccc(Oc2ccccc2)cc1
active: [7] 177 µM
inactive: [15] | [3] | [4] | [16] | [5] | [17] | [6] | [19] | [8] | [9] | [14]

CCOP(=S)(OCC)SCn1nnc2ccccc2c1=O
inactive: [2] | [4] | [5] | [6] | [19] | [8] | [9] | [11] | [12] | [13]
active: [15] 26.5 µM | [16] 100 µM | [17] 58.6 µM | [7] 1.6 µM | [10] 10.7 µM

Cc1ccc(C(=O)Cl)cc1
inactive: [1] | [2] | [3] | [4] | [5] | [17] | [18] | [6] | [19] | [7] | [8] | [9] | [14]

Cc1cc(C)c(C(=O)P(=O)(c2ccccc2)c2ccccc2)c(C)c1
inactive: [15] | [17] | [19] | [8] | [9]
active: [3] 173 µM | [5] 62.4 µM | [18] 55.2 µM | [6] 49.1 µM | [7] 4.78 µM

O=S(=O)(F)C(F)(F)C(F)(F)C(F)(F)C(F)(F)C(F)(F)C(F)(F)C(F)(F)C(F)(F)F
active: [7] 63.6 µM
inactive: [1] | [20] | [2] | [3] | [4] | [16] | [5] | [17] | [18] | [6] | [19] | [7] | [8] | [9] | [10] | [11] | [12] | [13] | [14]

O=C(O)C(F)(F)OC(F)(F)C(F)(F)OC(F)(F)C(=O)O
inactive: [15] | [3] | [4] | [5] | [6] | [19] | [7] | [8] | [9] | [10] | [11] | [12] | [13] | [14]
